The panel holds about 83,000 compounds, 20% with a hit somewhere; the sample as a whole holds those more often.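 A percent growth of 40 corresponds to 60% growth inhibition; 0 means no net growth; -100 means all cells died. Active threshold: below 10.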 A number with no mark means an inactive call. Activity calls are given as the source filed them.

Test systems include SR leukemia; RPMI-8226 leukemia; OVCAR-8 ovarian; OVCAR-5 ovarian; OVCAR-4 ovarian; SK-OV-3 ovarian; IGROV1 ovarian; OVCAR-3 ovarian; HS 578T breast; NCI/ADR-RES ovarian; T-47D breast; BT-549 breast; MDA-MB-435 melanoma; SW-620 colon; MCF7 breast; HCT-116 colon; HCC-2998 colon; KM12 colon.
Common to all, as to test: NCI-60 one-dose screen, 48 h (100 = growth as untreated, 0 = no growth, -100 = all killed)
Holding throughout (conditions): 10 µM unless noted

Regarding `CC/C(Cc1ccccc1)=C(/c1ccc(O)cc1)c1ccc(OCCN2CCCC2)cc1`, the growth in the test with SR leukemia was -40.2% (active); in the test on RPMI-8226 leukemia, -44.1% (active); with OVCAR-8 ovarian, -6.37% (active); in the test on OVCAR-5 ovarian, 19.8%; in the test on OVCAR-4 ovarian it was -6.26% (active); in the test on SK-OV-3 ovarian, 63%. The growth was 13.9% in the test with IGROV1 ovarian; -79.6% (active) with OVCAR-3 ovarian; -28% (active) in the test with HS 578T breast; -8.18% (active) with NCI/ADR-RES ovarian; -25.2% (active) in the test on T-47D breast; 44.7% with BT-549 breast. Further, the growth in the test on MDA-MB-435 melanoma was -100% (active); in the test with SW-620 colon it was -78.4% (active); with MCF7 breast it was -67.7% (active); in the test on HCT-116 colon, -87.1% (active); with HCC-2998 colon, -90.9% (active); in the test on KM12 colon, -75.4% (active).

Turning to `NCc1cn2cc(Cl)sc2n1`, the growth was 102% in the test on SR leukemia; 106% in the test with RPMI-8226 leukemia; 105% with OVCAR-8 ovarian; 98% with OVCAR-5 ovarian; 100% in the test with OVCAR-4 ovarian; 103% in the test with SK-OV-3 ovarian. The growth is 109% in the test with IGROV1 ovarian; 114% in the test with OVCAR-3 ovarian; 113% in the test on HS 578T breast; 111% with NCI/ADR-RES ovarian; 111% in the test with T-47D breast; 111% in the test on BT-549 breast. For the same compound, the growth is 113% in the test with MDA-MB-435 melanoma; 106% in the test with SW-620 colon; 95% in the test on MCF7 breast; 107% in the test with HCT-116 colon; 102% with HCC-2998 colon; 106% in the test on KM12 colon.

For `CN1CCCCC1CCN1c2ccccc2Sc2ccc(Br)cc21` (centres undefined), the growth was -32% (active) with SR leukemia; 46% with RPMI-8226 leukemia; 62.3% in the test with OVCAR-8 ovarian; 85.9% in the test on OVCAR-5 ovarian; 59.4% in the test on OVCAR-4 ovarian; 69.6% in the test on SK-OV-3 ovarian. Moreover, the growth in the test with IGROV1 ovarian was 35.9%; with OVCAR-3 ovarian, 77.9%; with HS 578T breast, 81%; in the test with NCI/ADR-RES ovarian, 73.2%; in the test on T-47D breast, 77.9%; with BT-549 breast, 68.5%. Besides, the growth was 20.4% in the test on MDA-MB-435 melanoma; 79.6% in the test on SW-620 colon; 21% with MCF7 breast; 28.8% with HCT-116 colon; 51.3% in the test with HCC-2998 colon; 60.7% with KM12 colon.

In the case of `Cc1ccc(/C=C2\Oc3cc(OCC(=O)c4ccc(Cl)cc4)ccc3C2=O)cc1`, the growth was 94.7% with SR leukemia; 248% with RPMI-8226 leukemia; 92.9% with OVCAR-8 ovarian; 102% in the test with OVCAR-5 ovarian; 119% in the test with OVCAR-4 ovarian; 115% in the test with SK-OV-3 ovarian. The growth is 57.1% with IGROV1 ovarian; 94.9% in the test on OVCAR-3 ovarian; 95.4% in the test with HS 578T breast; 102% in the test with NCI/ADR-RES ovarian; 97.9% in the test with T-47D breast; 110% with BT-549 breast. In addition, the growth in the test with MDA-MB-435 melanoma is 104%; in the test with SW-620 colon, 97.1%; with MCF7 breast, 119%; in the test with HCT-116 colon it was 89.5%; in the test with HCC-2998 colon, 92.6%; in the test with KM12 colon it was 104%.

As for `OC(c1cc(-c2ccccc2)nc2ccc(Cl)cc12)C1CCCCN1` (centres undefined), the growth is -25.8% (active) in the test with SR leukemia; 13.1% in the test on RPMI-8226 leukemia; 33.1% with OVCAR-8 ovarian; 58.8% in the test with OVCAR-5 ovarian; 79% in the test on OVCAR-4 ovarian; 89.1% in the test with SK-OV-3 ovarian. Besides, the growth in the test with IGROV1 ovarian was 53.4%; in the test with OVCAR-3 ovarian, 67.5%; in the test with HS 578T breast it was 61.6%; with NCI/ADR-RES ovarian, 68.5%; in the test on T-47D breast, 19.9%; with BT-549 breast, 91.5%. The growth in the test on MDA-MB-435 melanoma was 42.6%; with SW-620 colon, 21.2%; in the test with MCF7 breast, -41% (active); in the test on HCT-116 colon, 33.4%; in the test on HCC-2998 colon it was -87.7% (active); with KM12 colon it was 6.52% (active).

Turning to `CC1=CC(=O)CC(C)(C)[C@@]1(O)/C=C/[C@@H](C)O`, the growth was 111% in the test with SR leukemia; 109% with RPMI-8226 leukemia; 90.1% in the test on OVCAR-8 ovarian; 103% in the test with OVCAR-5 ovarian; 106% in the test on OVCAR-4 ovarian; 113% in the test with SK-OV-3 ovarian. Moreover, the growth in the test with IGROV1 ovarian was 107%; with OVCAR-3 ovarian, 108%; in the test with HS 578T breast, 105%; in the test with NCI/ADR-RES ovarian it was 95.6%; in the test with T-47D breast, 91.7%; in the test on BT-549 breast it was 105%. Also, the growth was 102% in the test with MDA-MB-435 melanoma; 105% in the test on SW-620 colon; 84.6% with MCF7 breast; 101% in the test with HCT-116 colon; 94.7% in the test with HCC-2998 colon; 102% with KM12 colon.

Consider `CCN(C(=O)CN1CCN(c2cc3c(cc2F)c(=O)c(C(=O)O)cn3CC)CC1)c1nc(-c2ccccc2)cs1`, for which the growth with SR leukemia was -11% (active); in the test on RPMI-8226 leukemia, -3.49% (active); with OVCAR-8 ovarian, 7.67% (active); with OVCAR-5 ovarian, 35.6%; in the test with OVCAR-4 ovarian it was 3.24% (active); in the test on SK-OV-3 ovarian it was -2.59% (active). Also, the growth was 23.3% with IGROV1 ovarian; 16.8% in the test on OVCAR-3 ovarian; 13.6% with HS 578T breast; 5.3% (active) in the test with NCI/ADR-RES ovarian; 11.9% with T-47D breast; 3.3% (active) in the test on BT-549 breast. Further, the growth in the test with MDA-MB-435 melanoma is -13.9% (active); in the test on SW-620 colon, 13.9%; in the test on MCF7 breast it was 7.6% (active); with HCT-116 colon, 14%; with HCC-2998 colon it was 19.6%; with KM12 colon, 12.7%.

In the case of `COc1ccc(CCN2CCCn3c2nc2ccccc2c3=O)cc1`, the growth with SR leukemia was 24.8%; in the test on RPMI-8226 leukemia, 29.9%; in the test on OVCAR-8 ovarian, 28.8%; in the test with OVCAR-5 ovarian, 41.6%; in the test on OVCAR-4 ovarian, 41.9%; in the test on SK-OV-3 ovarian, 53.7%. In addition, the growth was 40.3% in the test with IGROV1 ovarian; -4.64% (active) with OVCAR-3 ovarian; 38.9% in the test with HS 578T breast; 14.7% in the test on NCI/ADR-RES ovarian; 80.8% in the test on T-47D breast; 29.5% in the test with BT-549 breast. Besides, the growth in the test on MDA-MB-435 melanoma is -15.2% (active); with SW-620 colon, 27%; in the test with MCF7 breast, 16.8%; with HCT-116 colon, 14.3%; with HCC-2998 colon, 8.36% (active); with KM12 colon, 14.7%.

For the origin of these results see PubChem BioAssay (NCI).
